Data on four compounds can be found in PubChem BioAssay.

Assay [1] can be described thus: yeast TOR pathway RPL19A-GFP modulators, primary screen, cell-based, S. cerevisiae, multiplex flow cytometry (AID 1862; in the data active means percent of DMSO control GFP below about 86%;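 further: lower values mimic rapamycin by blocking the RPL19A rise seen in DMSO cells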). Particulars: S. cerevisiae RPL19A-GFP strain, flow cytometry fluorescence, 3 h; at 10 µM; stronger effect = lower value.
The nature of assay [2]: modulators of MEP2-GFP levels in yeast, primary screen, S. cerevisiae, multiplex flow cytometry (AID 1867;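 active means GFP response, as percent of the DMSO control, above the screen-wide mean plus 3 SD, about 139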;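 further: median GFP channel fluorescence of barcode-gated MEP2-GFP cells measured by flow cytometry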). Particulars: S. cerevisiae MEP2-GFP strain, 3 h, at 10 µM, stronger effect = higher value, 100% means same as DMSO wells.
Assay [3] can be described thus: modulators of CIT2-GFP expression in yeast, primary screen, S. cerevisiae, GFP fusion, multiplex flow cytometry (AID 1870;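 active means percent response above a set limit, the screen-wide mean plus 3 SD, cut at about 130% in these data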;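 further: barcoded CIT2-GFP strain pooled with four other GFP strains with rapamycin as positive control; median GFP fluorescence per well over plate mean of DMSO wells so 100% = DMSO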). Particulars: 3 h, at 10 µM, stronger effect = higher value.
Assay [4] can be described thus: modulators of LAP4-GFP expression in yeast, primary screen, S. cerevisiae, multiplex flow cytometry (AID 1873;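 active means GFP signal, as percent of the solvent control, above the screen mean plus 3 SD, about 149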). Particulars: 3 h, at 10 µM, stronger effect = higher value.
A short description of assay [5]: modulators of AGP1-GFP expression in yeast TOR pathway, primary screen, cell-based, multiplex flow cytometry, S. cerevisiae (AID 1887;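 active means GFP signal above the screen-wide mean plus 3 SD, that is over about 124.5% of the solvent control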;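 further: AGP1-GFP fusion strain of S. cerevisiae within a five-strain barcoded multiplex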). The conditions noted are these: 3 h, at 10 µM, stronger effect = higher value.
Assay [6] is described as follows: inhibitors of CD8+ T cell-vesicle binding, pilot screen, LFA-1/ICAM-1 modulator project, MLPCN validation set, flow cytometry (AID 2523;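 active means response below a set limit, under 55% cells CD8-positive and vesicle-bound, and CD8 cells' 90th-percentile brightness under 279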;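 on vesicle binding response: mean PE anti-B7-1 fluorescence of CD8+ cells relative to row control; 100% = QL9-loaded vesicles with DMSO vehicle in the same plate row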). The conditions noted are these: 2C mouse CD8+ T cells, at 7 µM, stronger effect = lower value; double positive events: measured here: CD8+/vesicle+ event percentage.
Assay [7] concerns the target Integrin beta-1 (Homo sapiens) + Integrin alpha-4 (Homo sapiens) (UniProt P13612+P05556). The assay can be described thus: inhibition of HUTS-21 binding to VLA-4, pilot screen, VLA-4 allosteric modulator project, U937 cells, HUTS-21 mAb, flow cytometry, validation set (AID 2674;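 active means inhibition above 50%, about 3 SD of the validation set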;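 further: antibody binding induced by the VLA-4 ligand LDV present at three times its Kd; 0% = LDV ligand with antibody and no compound and 100% = antibody without LDV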). Particulars: HUTS-21 LIBS mAb binding, at 6.7 µM, stronger effect = higher value, binding induced by LDV ligand.

The nature of assay [8]: superoxide lowering in aged yeast cells, pilot screen, validation compound set (AID 2706;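 active means superoxide response below 65% of plate, a cut near 3 SD across the whole screen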;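 further: yeast exposed to compound for one week at 30 degrees C before staining; 100% = mean of all compound wells on the same plate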). The conditions noted are these: S. cerevisiae aging, superoxide DHE fluorescence; at 10 µM; stronger effect = lower value.
For assay [9], the target named is Beta-adrenergic receptor kinase 1 (Homo sapiens) (UniProt P25098). Put plainly: GRK2 binders displacing RNA aptamer, biochemical, validation, human GRK2, bead flow cytometry (AID 488806;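 active means aptamer binding inhibition above 30%, about 3 SD of noise from non-fluorescent compounds; inactive means inhibition at or below 30%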). Particulars: bead-bound GRK2, FAM-aptamer displacement, at 10 µM, stronger effect = higher value.
Chain of Beta-adrenergic receptor kinase 1 (Homo sapiens) (P25098 whole entry, looked up): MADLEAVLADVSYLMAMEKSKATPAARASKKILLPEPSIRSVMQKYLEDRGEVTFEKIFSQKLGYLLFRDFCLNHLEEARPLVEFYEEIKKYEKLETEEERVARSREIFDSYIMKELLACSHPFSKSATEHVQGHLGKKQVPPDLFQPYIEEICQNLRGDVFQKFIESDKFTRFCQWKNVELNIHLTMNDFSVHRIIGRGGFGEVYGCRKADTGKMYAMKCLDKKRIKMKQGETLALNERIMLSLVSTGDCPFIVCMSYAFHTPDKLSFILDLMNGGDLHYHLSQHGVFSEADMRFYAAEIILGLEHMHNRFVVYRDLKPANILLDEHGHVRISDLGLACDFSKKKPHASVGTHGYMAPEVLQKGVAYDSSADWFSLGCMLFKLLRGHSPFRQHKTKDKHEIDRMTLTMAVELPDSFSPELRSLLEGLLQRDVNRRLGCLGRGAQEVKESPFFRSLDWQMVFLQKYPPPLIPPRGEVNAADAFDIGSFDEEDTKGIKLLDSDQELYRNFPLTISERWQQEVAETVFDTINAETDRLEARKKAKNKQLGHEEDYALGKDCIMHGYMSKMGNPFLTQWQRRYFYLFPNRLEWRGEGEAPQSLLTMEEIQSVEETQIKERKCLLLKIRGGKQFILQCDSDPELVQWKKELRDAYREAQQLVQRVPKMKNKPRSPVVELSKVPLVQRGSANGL
In assay [10] the target is Beta-2 adrenergic receptor (Homo sapiens) (UniProt P07550). The assay can be described thus: beta2AR agonists driving receptor internalization, pilot screen, cell-based, FAP fluorogen, flow cytometry, validation set (AID 504459;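 active means percent response above 42, roughly 3 SD of non-fluorescent test compounds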;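 further: agonist-driven loss of surface beta2AR via internalization measured by FAP dye flow cytometry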). Particulars: Am2.2-beta2AR cells, FAP surface receptor flow cytometry; at 10 µM; stronger effect = higher value.
Chain of Beta-2 adrenergic receptor (Homo sapiens) (P07550 whole entry, looked up): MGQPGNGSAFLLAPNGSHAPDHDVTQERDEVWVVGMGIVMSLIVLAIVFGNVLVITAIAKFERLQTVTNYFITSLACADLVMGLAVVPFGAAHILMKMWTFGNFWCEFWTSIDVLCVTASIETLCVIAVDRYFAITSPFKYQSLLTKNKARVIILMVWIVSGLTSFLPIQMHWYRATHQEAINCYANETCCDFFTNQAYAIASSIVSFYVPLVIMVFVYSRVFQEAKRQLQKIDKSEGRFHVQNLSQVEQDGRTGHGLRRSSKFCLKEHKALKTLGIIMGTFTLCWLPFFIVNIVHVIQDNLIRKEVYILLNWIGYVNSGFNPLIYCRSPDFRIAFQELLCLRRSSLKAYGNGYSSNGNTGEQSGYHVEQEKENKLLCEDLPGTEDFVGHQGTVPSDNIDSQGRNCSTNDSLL
For assay [11], the target named is AP-2 complex subunit beta (Homo sapiens) (UniProt P63010). The assay can be described thus: inhibitors of arrestin peptide binding to AP2, pilot screen, biochemical, validation set, GST-AP2 beads, flow cytometry (AID 504541;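 active means inhibition above 54%, about 3 SD of non-fluorescent compounds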;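 further: AP2 carries R879A mutation and is captured from E. coli lysate; bead-bound FITC arrestin peptide fluorescence measuring arrestin peptide binding to AP2; 0% = DMSO wells and 100% = excess unlabeled arrestin peptide control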). The conditions noted are these: FITC arrestin peptide, at 10 µM, stronger effect = higher value, AP2 beta2 appendage fragment, R879A mutant.
Chain of AP-2 complex subunit beta (Homo sapiens) (P63010 whole entry, looked up, the tested form may be a part, one chain of several): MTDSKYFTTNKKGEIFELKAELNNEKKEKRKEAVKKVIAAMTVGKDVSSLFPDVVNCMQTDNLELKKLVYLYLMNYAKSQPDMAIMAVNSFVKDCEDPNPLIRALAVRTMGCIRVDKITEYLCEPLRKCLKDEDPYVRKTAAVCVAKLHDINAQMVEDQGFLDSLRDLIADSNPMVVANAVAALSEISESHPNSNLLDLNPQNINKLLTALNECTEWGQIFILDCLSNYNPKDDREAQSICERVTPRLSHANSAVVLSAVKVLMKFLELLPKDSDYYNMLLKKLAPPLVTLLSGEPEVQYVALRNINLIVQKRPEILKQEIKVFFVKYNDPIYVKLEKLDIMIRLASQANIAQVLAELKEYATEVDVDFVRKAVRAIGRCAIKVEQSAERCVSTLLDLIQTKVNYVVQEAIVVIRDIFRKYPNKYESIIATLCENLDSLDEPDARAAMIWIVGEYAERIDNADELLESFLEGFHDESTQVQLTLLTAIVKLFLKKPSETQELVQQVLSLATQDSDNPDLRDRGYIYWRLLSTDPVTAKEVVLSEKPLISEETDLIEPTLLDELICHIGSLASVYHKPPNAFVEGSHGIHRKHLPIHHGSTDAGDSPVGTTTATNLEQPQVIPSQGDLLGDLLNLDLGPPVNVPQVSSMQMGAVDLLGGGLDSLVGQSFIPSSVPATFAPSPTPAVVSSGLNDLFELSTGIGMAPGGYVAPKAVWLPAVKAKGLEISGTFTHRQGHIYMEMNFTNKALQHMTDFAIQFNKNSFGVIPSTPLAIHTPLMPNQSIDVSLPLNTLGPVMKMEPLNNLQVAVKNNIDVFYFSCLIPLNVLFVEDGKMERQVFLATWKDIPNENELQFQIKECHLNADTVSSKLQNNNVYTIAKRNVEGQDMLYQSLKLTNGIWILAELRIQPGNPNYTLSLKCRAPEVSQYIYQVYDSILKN
Assay [12] in a line: yeast V-ATPase proton transport modulators, S. cerevisiae, pHLuorin, HTS validation (AID 504600; in the data active means response above about 15%;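 further: plate controls were DMSO for no effect and reference compound for full effect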). Particulars: S. cerevisiae pHLuorin cytosolic pH, at 10 µM, stronger effect = higher value.
For assay [13], the system named is anti-desmoglein-3 scFv antibody binding to human DSG3. The assay can be described thus: inhibitors of anti-DSG3 scFv binding to DSG3, pilot screen, biochemical, validation compound set, bead-based, flow cytometry (AID 588368;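 active means binding below the plate cutoff, the plate median minus 3 SD, with a reading above zero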;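 further: signal is the median channel fluorescence of bead-bound GFP antibody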). The conditions noted are these: Protein G beads, DSG3-Fc, scFv-GFP binding, at 10 µM, stronger effect = lower value.
Assay [14] can be described thus: inhibitors of fungal efflux pumps CDR1, CDR2, MDR1, pilot screen, validation compound set, multiplex, phenotypic (AID 588506;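 active means efflux inhibition above 0.42, the validation set average plus 4 SD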;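 further: Nile Red retained in cells so higher fluorescence means more efflux inhibition; 0 = negative control wells and 1 = enniatin B 25 µM full block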). Particulars: S. cerevisiae pump-expressing triplex, Nile Red efflux flow cytometry; at 10 µM; stronger effect = higher value; the pumps come from Candida albicans.
Assay [15] deals with ATP-binding cassette sub-family B member 6 (Homo sapiens) (UniProt Q9NP58). The assay can be described thus: ABCB6 transporter inhibitors, pilot screen, K562-ABCB6 cells, flow cytometry, validation set (AID 588550).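 Further: 0% = DMSO wells and 100% = benzethonium chloride 70 µM positive control.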 Particulars: K562-ABCB6 porphyrin accumulation, 1 h, at 10 µM, stronger effect = higher value.
Chain of ATP-binding cassette sub-family B member 6 (Homo sapiens) (Q9NP58 whole entry, looked up): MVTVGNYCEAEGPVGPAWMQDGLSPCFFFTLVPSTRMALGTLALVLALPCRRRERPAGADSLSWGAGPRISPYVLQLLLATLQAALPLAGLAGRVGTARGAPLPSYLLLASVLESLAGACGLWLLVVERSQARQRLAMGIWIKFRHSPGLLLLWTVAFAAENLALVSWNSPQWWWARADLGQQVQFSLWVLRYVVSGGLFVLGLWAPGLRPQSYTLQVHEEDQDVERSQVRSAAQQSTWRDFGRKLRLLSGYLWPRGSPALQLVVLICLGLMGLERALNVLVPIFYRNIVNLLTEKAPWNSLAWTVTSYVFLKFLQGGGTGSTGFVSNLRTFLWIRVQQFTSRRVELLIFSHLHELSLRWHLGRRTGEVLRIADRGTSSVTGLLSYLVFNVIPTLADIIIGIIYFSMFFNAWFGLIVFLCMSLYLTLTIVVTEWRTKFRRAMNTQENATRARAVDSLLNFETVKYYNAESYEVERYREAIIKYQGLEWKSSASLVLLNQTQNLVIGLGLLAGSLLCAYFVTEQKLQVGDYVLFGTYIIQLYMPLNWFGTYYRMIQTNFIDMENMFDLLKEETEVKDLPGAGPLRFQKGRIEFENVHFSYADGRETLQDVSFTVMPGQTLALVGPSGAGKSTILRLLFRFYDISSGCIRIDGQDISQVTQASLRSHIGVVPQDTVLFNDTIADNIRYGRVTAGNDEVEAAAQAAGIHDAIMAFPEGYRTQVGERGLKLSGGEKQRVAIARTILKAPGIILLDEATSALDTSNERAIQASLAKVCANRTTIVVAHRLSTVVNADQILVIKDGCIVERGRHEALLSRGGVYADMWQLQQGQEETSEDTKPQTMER
Assay [16] in a line: promoters of myeloid differentiation in arrested cells, primary screen, cell-based, GFP/MAC1 double positive, flow cytometry, validation set (AID 588685;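 active means differentiation response of at least 50%, scaled between solvent and reference control, from cells with both markers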;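 further: compound exposure lasts four days before antibody staining and flow analysis; 0% = DMSO wells and 100% = 5 µM fulvestrant positive control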). The conditions noted are these: ER-HoxA9 marrow cells, stronger effect = higher value, normalized: vehicle 0, fulvestrant 100.

Structures are written as SMILES. Records with an inconclusive call do not appear. The source made the active and inactive calls.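 How the source made its calls, unless noted: active means inhibition above the screen-wide mean plus 3 SD, about 51%; inactive means the rest.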

Chain of Integrin beta-1 (Homo sapiens) + Integrin alpha-4 (Homo sapiens) (P05556 whole entry, looked up): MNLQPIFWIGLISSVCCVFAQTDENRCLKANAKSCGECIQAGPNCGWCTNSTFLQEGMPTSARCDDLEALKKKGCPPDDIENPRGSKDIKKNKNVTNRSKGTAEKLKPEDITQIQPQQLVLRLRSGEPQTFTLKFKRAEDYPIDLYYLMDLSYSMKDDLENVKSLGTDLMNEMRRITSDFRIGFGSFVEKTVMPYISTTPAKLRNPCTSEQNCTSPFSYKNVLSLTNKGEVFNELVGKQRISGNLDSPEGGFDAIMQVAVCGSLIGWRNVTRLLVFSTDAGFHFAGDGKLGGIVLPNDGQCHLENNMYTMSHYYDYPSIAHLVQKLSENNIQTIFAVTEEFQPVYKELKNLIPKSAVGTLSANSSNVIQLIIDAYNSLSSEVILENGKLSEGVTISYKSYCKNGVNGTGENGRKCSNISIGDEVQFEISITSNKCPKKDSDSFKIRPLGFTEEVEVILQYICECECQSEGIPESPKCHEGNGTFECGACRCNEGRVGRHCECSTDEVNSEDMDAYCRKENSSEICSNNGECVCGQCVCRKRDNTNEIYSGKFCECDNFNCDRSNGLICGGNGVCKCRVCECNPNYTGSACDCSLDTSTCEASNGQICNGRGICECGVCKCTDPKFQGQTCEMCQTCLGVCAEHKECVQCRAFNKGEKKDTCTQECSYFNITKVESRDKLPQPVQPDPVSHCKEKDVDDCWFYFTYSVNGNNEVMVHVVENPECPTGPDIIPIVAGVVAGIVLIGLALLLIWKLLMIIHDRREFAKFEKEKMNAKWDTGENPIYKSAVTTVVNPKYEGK
Chain of Integrin beta-1 (Homo sapiens) + Integrin alpha-4 (Homo sapiens) (P13612 whole entry, looked up): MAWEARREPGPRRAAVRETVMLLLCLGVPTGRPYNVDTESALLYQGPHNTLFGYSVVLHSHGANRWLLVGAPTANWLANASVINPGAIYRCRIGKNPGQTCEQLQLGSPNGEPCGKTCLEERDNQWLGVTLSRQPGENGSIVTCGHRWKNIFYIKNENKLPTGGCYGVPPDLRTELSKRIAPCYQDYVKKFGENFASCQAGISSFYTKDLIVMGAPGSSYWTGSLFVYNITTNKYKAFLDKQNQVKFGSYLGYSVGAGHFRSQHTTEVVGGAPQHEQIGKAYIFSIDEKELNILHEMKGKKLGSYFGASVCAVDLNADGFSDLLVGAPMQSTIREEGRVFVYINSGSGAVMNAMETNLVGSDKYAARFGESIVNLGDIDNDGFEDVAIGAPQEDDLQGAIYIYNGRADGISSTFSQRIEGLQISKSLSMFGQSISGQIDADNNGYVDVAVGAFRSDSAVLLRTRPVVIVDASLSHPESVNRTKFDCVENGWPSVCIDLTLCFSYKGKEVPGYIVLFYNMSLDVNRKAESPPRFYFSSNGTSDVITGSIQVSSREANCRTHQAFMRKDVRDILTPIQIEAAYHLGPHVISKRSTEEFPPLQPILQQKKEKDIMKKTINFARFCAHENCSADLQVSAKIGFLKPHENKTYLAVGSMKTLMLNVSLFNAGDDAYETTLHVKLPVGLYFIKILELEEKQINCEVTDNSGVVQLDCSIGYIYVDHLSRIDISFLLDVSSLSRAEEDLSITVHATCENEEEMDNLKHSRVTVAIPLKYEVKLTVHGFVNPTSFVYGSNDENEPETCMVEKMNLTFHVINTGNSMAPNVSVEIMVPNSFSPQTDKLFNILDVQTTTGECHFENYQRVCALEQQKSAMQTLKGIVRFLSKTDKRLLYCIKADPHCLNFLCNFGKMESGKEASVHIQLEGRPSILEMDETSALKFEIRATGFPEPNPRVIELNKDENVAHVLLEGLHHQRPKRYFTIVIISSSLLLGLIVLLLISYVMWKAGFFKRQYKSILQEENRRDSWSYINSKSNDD

`COc1ccccc1C(O)c1nccn1C` (stereo not drawn): the percent of DMSO control GFP in assay [1] was 92% (inactive). In addition, the results for the GFP response vs DMSO in assay [2] and in [4] were 127% (inactive) and 79.8% (inactive), respectively. Further, in assay [3], the percent response of DMSO control is 106% (inactive). The GFP response, % of DMSO in [5] is 93.1% (inactive). In assay [6], this compound gave a double positive events of 76.2%. Besides, the vesicle binding response in assay [6] was 282% (inactive). For the same compound, the inhibition in [7] is 17.1% (inactive); in [11] it was 0.35% (inactive); in [15], 11% (inactive). For the same compound, the superoxide response (% of plate) in [8] is 81.3% (inactive). Besides, the aptamer binding inhibition in assay [9] was 4% (inactive). Also, the response is -3.43% (inactive) in assay [10] and 24.9% (active) in assay [12]. In assay [13], the binding (% of control) is 104% (inactive). The efflux inhibition (fraction of control) in assay [14] was -0.35 (inactive). For the same compound, in assay [16], the differentiation response was -7.37% (inactive).
In the case of `Cc1c(Cc2ccccc2)c(=O)oc2c(CN(C)C)c(O)c(Cl)cc12`, the percent of DMSO control GFP in assay [1] was 98.2% (inactive). Also, the GFP response vs DMSO in assay [2] was 108% (inactive); in [4] it was 92.7% (inactive). Moreover, the percent response of DMSO control in assay [3] was 94.2% (inactive). The GFP response, % of DMSO in [5] is 98% (inactive). The same compound returned a double positive events in [6] of 61.8%. For the same compound, in assay [6], the vesicle binding response is 358% (inactive). The results for the inhibition in assay [7], in assay [11] and in [15] were 0.58% (inactive), 0.49% (inactive) and 2% (inactive), respectively. In addition, the superoxide response (% of plate) in assay [8] is 98.2% (inactive). Further, the aptamer binding inhibition in assay [9] was 3% (inactive). In addition, the values for the response in assay [10] and in assay [12] were -3.4% (inactive) and 0.93% (inactive), respectively. In addition, the binding (% of control) in [13] was 99.3% (inactive). For the same compound, the efflux inhibition (fraction of control) in assay [14] is -0.39 (inactive). In addition, in [16], the differentiation response is -5.62% (inactive).
For the compound `O=CNC1CCCc2c1[nH]c1ccc(Cl)cc21` (stereo not drawn), in [1], the percent of DMSO control GFP was 101% (inactive). Also, the GFP response vs DMSO in [2] was 96.2% (inactive); in assay [4], 89.4% (inactive). The percent response of DMSO control in [3] was 100% (inactive). Also, the GFP response, % of DMSO in [5] was 98.3% (inactive). Further, the double positive events in assay [6] came out at 64.4%. In addition, the vesicle binding response in assay [6] is 173% (inactive). In addition, the inhibition in assay [7] was -5.64% (inactive); in [11], -3.47% (inactive); in assay [15] it was -3% (inactive). Besides, the superoxide response (% of plate) in assay [8] is 113% (inactive). Moreover, in [9], the aptamer binding inhibition was 2% (inactive). Moreover, the response in assay [10] is 3.11% (inactive); in assay [12] it was 0.49% (inactive). In addition, in assay [13], the binding (% of control) is 95.9% (inactive). Besides, the efflux inhibition (fraction of control) in [14] was -0.04 (inactive). Also, in [16], the differentiation response was 8.06% (inactive).
For the compound `COc1ccc(OC(C)C(=O)Nc2ccc([N+](=O)[O-])cc2)cc1` (stereo not drawn), the percent of DMSO control GFP in assay [1] is 102% (inactive). For the same compound, the GFP response vs DMSO was 107% (inactive) in assay [2] and 114% (inactive) in assay [4]. The percent response of DMSO control in assay [3] is 99.7% (inactive). In addition, in assay [5], the GFP response, % of DMSO was 97.5% (inactive). The compound also came in with a double positive events in assay [6] of 65.7%. For the same compound, the vesicle binding response in [6] was 249% (inactive). Also, the inhibition in assay [7] was 0.25% (inactive); in assay [11] it was -7.72% (inactive); in assay [15], 5% (inactive). In addition, in assay [8], the superoxide response (% of plate) was 103% (inactive). Further, in assay [9], the aptamer binding inhibition was -3% (inactive). Moreover, the response in assay [10] is 1.65% (inactive); in assay [12], 3.86% (inactive). Also, the binding (% of control) in assay [13] is 103% (inactive). Besides, the efflux inhibition (fraction of control) in assay [14] was -0.21 (inactive). The differentiation response in assay [16] is 13% (inactive).
